Shown are actives, neighbours in structure and some others; about 5.8% of the full set was active somewhere.
ALOX12 inh: blocks human arachidonate 12S-lipoxygenase; 1.1% of 580,000 active; purified 12hLO, xylenol orange hydroperoxide absorbance; Potency, µM (highest dose often 108 µM), for the others: at the top dose activity change, negative = inhibition, hits mostly inhibitors; note: % is set by controls: 0 for no effect and ±100 for the full control effect
Target sequence (P18054 whole entry, looked up): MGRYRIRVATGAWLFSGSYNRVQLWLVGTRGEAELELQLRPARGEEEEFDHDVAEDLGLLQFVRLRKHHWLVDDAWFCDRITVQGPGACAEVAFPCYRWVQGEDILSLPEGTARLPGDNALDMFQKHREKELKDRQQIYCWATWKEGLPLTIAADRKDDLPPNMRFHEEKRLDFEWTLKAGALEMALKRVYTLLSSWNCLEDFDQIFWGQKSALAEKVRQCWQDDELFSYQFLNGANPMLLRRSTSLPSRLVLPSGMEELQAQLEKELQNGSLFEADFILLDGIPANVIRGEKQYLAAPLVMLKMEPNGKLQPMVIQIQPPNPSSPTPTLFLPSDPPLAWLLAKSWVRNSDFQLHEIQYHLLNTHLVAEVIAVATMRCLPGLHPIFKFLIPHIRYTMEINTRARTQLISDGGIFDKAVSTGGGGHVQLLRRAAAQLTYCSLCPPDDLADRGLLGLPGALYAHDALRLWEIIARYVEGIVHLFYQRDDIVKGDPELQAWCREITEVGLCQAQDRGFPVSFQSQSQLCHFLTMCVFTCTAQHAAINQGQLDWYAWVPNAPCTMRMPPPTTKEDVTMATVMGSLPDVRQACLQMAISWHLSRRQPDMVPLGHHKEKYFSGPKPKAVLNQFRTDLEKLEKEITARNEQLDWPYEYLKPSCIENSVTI
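Purified human 12hLO at 150 nM in 25 mM Hepes, 0.01% Triton X-100, pH 7.0, preincubated 15 min at room temperature with compound. Reaction started with 40 uM arachidonic acid, 30 min at room temperature. Hydroperoxide measured by Fe-xylenol orange, 573/405 nm absorbance ratio.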
PINK1 modulator: PINK1 expression modulation; PINK1 immunofluorescence, high-content cytometry, 24 h; Potency, µM (top dose mostly 76.6 µM), for inactives: top-dose activation (PINK1 increase), actives largely listed as activators; 0.2% of 410,000 active; AID 624263; active = well fitted activation curve with a large enough effect; inconclusive = small, poorly fitted or top-dose-only effect; cell line not stated here; note: % of control where 0% means no effect; nearly all actives have a fitted effect of over 65% in size
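Readout is PINK1 immunofluorescence, quantified alongside mitochondrial, cell and nuclear markers by laser-scanning microplate cytometry. Cells from a stable line were exposed to compound titrations (5 concentrations) for 24 hours, with CCCP controls.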
KB-V1 cytotox: kills drug-selected multidrug resistant KB-V1 cells. KB-V1 MDR cells viability, CellTiter-Glo, 72 h. Potency, µM (doses to about 46.1 µM), usual class: cytotoxic. 3.4% of 400,000 active; note: % is set by controls: 0 for no effect and ±100 for the full control effect; nearly all actives have a fitted effect of over 60% in size
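KB-V1 cells (P-gp-expressing MDR subline of KB-3-1) in phenol-red-free DMEM with 10% FBS were exposed to library compounds over a concentration series for 72 h at 37 degrees C. Viability read by CellTiter-Glo luminescence; concentration-effect curves fitted after normalization.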
MCF10A rerep: induces DNA re-replication in MCF 10a normal breast cells; MCF 10A DNA re-replication, Hoechst nuclear intensity, 48 h; Potency, µM (top dose mostly 46.1 µM), without a hit: at the highest dose activity, positive = re-replication, most hits filed as activators; 2.9% of 350,000 active; AID 624296; note: % of control where 0% means no effect; nearly all actives have a fitted effect of over 50% in size
SW480 rerep: inducers of DNA re-replication in SW480 colon cancer cells; SW480 DNA re-replication, Hoechst DNA content imaging, 48 h; Potency, µM (doses to about 46.1 µM), for the others: at the highest dose re-replication activation, hits mostly activators; 1.8% of 340,000 active; AID 624297; note: % of control where 0% means no effect; nearly all actives have a fitted effect of over 55% in size
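Compounds, transferred as 23 nL by pin tool, were incubated with cells for 48 hr; DNA content per nucleus was then quantified by Hoechst staining and fluorescence plate imaging.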
KB-3-1 tox: kills parental KB-3-1 adenocarcinoma cells. Potency, µM (highest dose often 46.1 µM), actives largely listed as cytotoxic. 1.4% of 400,000 active. AID 1347075. KB-3-1 viability, CellTiter-Glo ATP luminescence, 72 h; note: % is set by controls: 0 for no effect and ±100 for the full control effect; nearly all actives have a fitted effect of over 60% in size
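Screening of KB-3-1 cells (DMEM, 10% FBS, phenol-red free) ran from lowest to highest compound concentration; after 72 h at 37 °C viability was read luminescently and curves fitted.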
* = called active by the depositor; i = inactive; ? = inconclusive; · = not tested or not shown; ! = not active in a repeat; [ ] = dose if it differs, or a comment. Unless noted, calls come from the whole dose curve; as a rule, active = well fitted curve in the direction sought with a large enough effect; inconclusive = small, poorly fitted or top-dose-only effect, or another doubt; inactive = no such curve, though single readings can be large; an effect the other way counts as inactive or inconclusive. Potency is the fitted concentration of half-maximal effect.

SMILES	ALOX12 inh	PINK1 modulator	KB-V1 cytotox	MCF10A rerep	SW480 rerep	KB-3-1 tox
COc1cccc(NC(=O)Cn2c(=O)n(-c3ccccc3)c(=O)c3oc4ccccc4c32)c1	-11%	5%	21µM*	16%	0%	?
O=c1[nH]c(/C=C\c2cccs2)nc(O)c1[N+](=O)[O-]	22µM*	2%	i	-25%	-36%	i
C/C(=N\NC(=O)c1cccnc1)c1c(O)cc(C)oc1=O	0%	5%	i	-4%	-6%	i
CCn1cc(C(=O)N2CCN(c3cccc(Cl)c3)CC2)c2cc(OC)c(OC)cc2c1=O	-30%	3%	21µM*!	?	?	?
COc1cccc(/C=N/Nc2ccc([N+](=O)[O-])cn2)c1O	4%	-2%	i	?	1.2µM*	5.2µM*
Cc1nc(Nc2nc3c(c(=O)[nH]2)CCC3)nc2ccccc12	·	1%	?	?	-85%	5.8µM*
CCC1CCc2c(sc(NC(=O)c3cccc4ccccc34)c2C#N)C1 (stereo unspecified)	60%	·	·	·	·	·
O=C(CC1(O)C(=O)N(Cc2cccc3ccccc23)c2ccccc21)c1cccnc1 (stereo unspecified)	?	7%[38.3 µM]	21µM*	?	?	21µM*
COc1ccc(OC)c(CCNC(=O)c2c(C)nn(-c3ccc(F)cc3)c2-n2cccc2)c1	-10%	1%	12µM*	·	·	?
COc1cccc(C2C(C#N)=C(N)OC3=C2C(=O)CC(C)(C)C3)c1 (stereo unspecified)	12%	·	·	·	·	·
CCc1ccc(-c2nc(SCc3nc4cc(S(=O)(=O)N(C)C)ccc4n3CC)n[nH]2)cc1	7%	·	·	·	·	·
COc1cc(C(=O)NCC(=O)N2CCN(S(=O)(=O)c3cc(C)ccc3C)CC2)cc(OC)c1OC	1%	2%	?	?	8.2µM*	3.3µM*
Cc1cccc(NC(=O)CN2C(=O)N/C(=C/c3ccc(C)o3)C2=O)c1	?	1%	i	-45%	-54%	i
Cc1ccc(C)c(S(=O)(=O)N2CCN(C(=O)Cc3sc(C)nc3-c3ccc(F)cc3)CC2)c1	6%	2%	23µM*	42%	2%	?
O=C(NCc1ccccc1)c1ccc2c(=O)[nH]c3c(C(=O)NCC4CCCO4)sc(=S)n3c2c1 (stereo unspecified)	?	1%	i	-10%	-14%	?
CCCSc1ccc(-c2nn(-c3ccccc3)cc2/C=C(/C#N)C(=O)NCCCOC)cc1	2%	?	?	9%	4.1µM*	i
O=C(NC1CC1)c1ccc(NC(=O)c2cc(-c3ccco3)nc3ccccc23)cc1	10µM*	·	·	·	·	·
COC(=O)[C@@]12C[C@@H](CC(=O)NCC34CC5CC(CC(C5)C3)C4)C(=O)N(Cc3cccc4ccccc34)C1=CCC(C)(C)C2	-16%	·	i	·	·	?
O=C(NC1CCCCC1)c1ccc(S(=O)(=O)N2CCCC2)cc1	-10%	1%[38.3 µM]	16µM*	14%	1%	i
O=C(CSc1nc2ccc(Cl)cc2[nH]1)NC1CCCc2ccccc21 (stereo unspecified)	-24%	?	i	?	4%	i
Cc1cc(C)c(C(=O)COC(=O)c2cccc(S(=O)(=O)NCc3ccccc3)c2)cc1C	9%	-1%	18µM*	13%	8%	i
COc1ccc(-n2c(SCCC#N)nnc2-c2cc(Cl)ccc2OC)cc1Cl	-21%	3%	?	16µM*	?	?
CCOc1ccc(N(CC(=O)Nc2ccccc2C(=O)N2CCOCC2)S(=O)(=O)c2ccc(F)cc2)cc1	-32%	3%	4.6µM*	0%	0%	i
CCCCOc1ccc(C(=O)Nc2nc3c(s2)CC(C)CC3)cc1 (stereo unspecified)	-17%	4%	i	·	·	i
O=C(NC(Cc1c[nH]c2ccccc12)C(=O)Nc1ccc(F)c([N+](=O)[O-])c1)c1cccs1 (stereo unspecified)	-1%	-3%	6.5µM*	?	?	?
SMILES	ALOX12 inh	PINK1 modulator	KB-V1 cytotox	MCF10A rerep	SW480 rerep	KB-3-1 tox
O=C1OCCN1C(=O)[C@H]1[C@H](c2ccc([N+](=O)[O-])cc2)C(c2ccccc2)=NN1c1ccc(Br)cc1	-16%	1%	i	-45%	-24%	i
CC(C)C1=NOC2(CCN(Cc3ccc(Cl)cc3)CC2)C1	5%[6.33 µM]	·	·	·	·	·
CCOc1ccccc1N(C)C(=O)c1cc2c(=O)n(CC)c3ccccc3c2s1	-40%	7%	i	3.7µM*	18µM*	?
COC(=O)c1ccccc1NC(=O)C1CC(c2ccccc2O)=NO1 (stereo unspecified)	3%	?	i	-8%	0%	i
COc1ccc(/C=c2\sc3nc(-c4ccccc4)c(-c4ccccc4)n3c2=O)cc1OC	0%	11%	?	3%	3%	i
Nc1ccn([C@H]2C[C@H](O)[C@@H](CO)O2)c(=O)n1	-29%	1%	i	-15%	1%	i
CCCCn1c(SCC(=O)Nc2nnc(C(C)C)s2)nc2c1c(=O)n(C)c(=O)n2C	16%	-6%[38.3 µM]	2.3µM*	?	-8%	?
O=C(NNC(=O)c1ccccc1OCC1CCCO1)c1cc2ccccc2cc1O (stereo unspecified)	-22%	·	·	·	·	·
COc1ccc(CCN2C(=O)c3ccccc3C2c2nnnn2-c2ccc3c(c2)OCCO3)cc1OC (stereo unspecified)	-15%	3%	?	·	·	i
O=C(CSc1nnnn1-c1ccc2c(c1)OCO2)NCc1cccs1	0%	1%	i	7%	-2%	i
Cc1[nH]nc2ccc(-c3cncc(OC[C@@H](N)Cc4ccccc4)c3)cc12	7.7µM*	·	·	·	·	·
OCC(CO)(CO)N=Cc1c(O)ccc2ccccc12	-29%	4%[38.3 µM]	?	8.2µM*	0%	i
Cc1cccc(C(=O)N2CCC(=O)N([C@H](COCc3cccc(C(F)(F)F)c3)Cc3ccccc3)CC2)c1	?	28%	23µM*	·	·	i
Cc1ccc(-n2nnnc2CNS(=O)(=O)c2ccccc2Cl)cc1	-8%	·	·	·	·	·
O=C(CCCN1C(=O)/C(=C/c2ccco2)SC1=S)Nc1ccccc1C(=O)O	32µM*	-1%	?	?	2%	i
CC(C)CC(=O)NC(Nc1ccccc1F)C(Cl)(Cl)Cl (stereo unspecified)	i	5%	?	-6%	-9%	?
CC1(C)Cc2c(sc(/N=C/N3CCCC3)c2C#N)C(C)(C)N1	14%	-1%	?	1%	-8%	i
Cc1ccc(OCCNC(=O)[C@H]2O[C@@H](n3ccc(N)nc3=O)[C@H](O)[C@@H]2O)cc1C	?	0%	?	·	·	i
COc1ccc2ccccc2c1CN(C)Cc1ccccc1	0%	14%	?	14%	-3%	i
CCc1ccc2oc(C(=O)N3CCC(Cc4ccccc4)CC3)cc(=O)c2c1	-58%	·	·	·	·	·
CCCCCCCCCn1c2c(c(=N)c3c1CCC3)CCC2	·	-1%	i	?	19%	1µM*
O=C(CN1CCN(S(=O)(=O)c2ccc3ccccc3c2)CC1)Nc1ccc2c(c1)CCC2	2%	-1%	18µM*	11%	22%	i
CCOC(=O)c1cnc(-n2nc(C)cc2C)nc1NC1CCCCC1	?	-1%	8.2µM*	21µM*	?	?

Compound activity deposited in PubChem by National Center for Advancing Translational Sciences (NCATS).
